Activity calls are given as the source filed them.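 Rule for the calls: active = cell survival after UV exposure 2 SD above solvent-only control wells at 10 µM, confirmed on one or two repeats; inactive = the rest.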

This experiment can be described thus: protection of CHO cells from pyrene-fatty acid UV killing, primary screen, phospholipid biosynthesis inhibitor project, ZR-82 cells, Analyticon library, screen 2 (AID 1347383).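 Note: survival reflects blocked phospholipid synthesis cutting uptake of the phototoxic fatty acid; compound and fatty acid exposure 3 h then viability read next day.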 As to conditions: ZR-82 CHO cells, CellTiter Blue, at 10 µM, peroxisome-deficient CHO-K1 variant, with DGAT-1, DGAT-2 and ACAT inhibitors. Background: Resazurin is reduced to fluorescent resorufin, in cell work by metabolically active cells.
In the case of `COc1cc(O)c2c(=O)c3cc(O)c(O)cc3oc2c1`, the result was inactive.
`C=C1C(=O)OC2/C=C(\C)C3=CC(=O)C(C)(CC(OC(=O)/C(C)=C/COC(C)=O)C12)O3` (stereo not given): the compound was called inactive.
For the compound `CC(C)c1ccc2c(c1)CCC1[C@](C)(C(=O)O)CCC[C@]21C` (stereo not given in full), the call was inactive.
Take `COc1ccc(Cc2nccc3cc(OC)c(OC)cc23)cc1OC`: the compound was classed as inactive.
In the case of `COC1OC(OC)C(O)(CC/C=C(\C)CC/C=C(\C)C(=O)O)C1O` (stereo not given) it was “inactive”; in that of `CCCCCC1=C(CO)C(O)C(O)CC1=O` (stereo not given), “inactive”.
Then `O=C(O)CCc1c(O)ccoc1=O`, with “inactive”; and `CC1Cc2cc(O)c(O)cc2C(c2ccc(O)cc2)C1C` (stereo not given), with “inactive”; and `COc1cc(OC2O[C@H](CO)[C@@H](O)[C@H](O)[C@H]2O)c2c(=O)c(-c3ccc(O)cc3)coc2c1` (stereo not given in full), with “inactive”.
In the case of `O=C1c2ccccc2C(=O)c2c(O)ccc(O)c21` it was “inactive”.
Turning to `C/C=C(/C(=O)O)N1C(=O)C=C(C)C1=O`, the compound was classed as inactive.
Turning to `C/C(=C\C(=O)C(C)C1CCC2C3=C(CCC21C)C1(C)CCC(O)C(C)(C)C1(O)CC3)C(C)(C)O` (stereo not given), the outcome was inactive.
In the case of `CCC(C)C1NC(=O)C2CCCN2C1=O` (stereo not given) it was “inactive”; in that of `C=C1CCc2occ(C)c2[C@H]2[C@H]1[C@@]13O[C@@]1(C[C@@H](C)[C@H]3OC(C)=O)[C@H]1O[C@@]21C`, “inactive”.
Then `Cc1c(O)cc2c(c1O)C(=O)c1ccccc1C2=O`, with “inactive”; and `O=C1CCC(=O)NCCCCCN(O)C(=O)CCC(=O)NCCCCCN(O)C(=O)CCC(=O)NCCCCCN1`, with “inactive”; and `COC(=O)/C=C/c1ncn(C)c1CC=C(C)C`, with “inactive”.
Then `CC(C)C(=O)C1(C(C)CC(=O)O)CCC(C)C(=O)C1` (stereo not given), with “inactive”; and `COc1ccc(C(O)CNC(=O)/C=C/c2ccccc2)cc1` (stereo not given), with “inactive”; and `COc1ccc(/C=C/C(=O)O)cc1`, with “inactive”.
In the case of `COc1ccc(C(O)C(C)OC2OC(CO)C(O)C(O)C2O)cc1` (stereo not given), the compound was classed as inactive.
Then `CC1=C2C[C@]3(C)C(=O)C[C@@H](C(C)C)[C@H]3C/C=C(/C)[C@@H]2CC1=O`, with “inactive”.
On to `CC(=O)CCCCCCCCNC(C)=O`, for which the result was inactive.
In the case of `CN1[C@@H]2CC[C@H]1CC(OC(=O)C(CO)c1ccccc1)C2` (stereo not given in full) it was “inactive”; in that of `CC1(C)C=Cc2c(c3ccccc3[nH]c2=O)O1`, “inactive”.
For `CC1(C)CC(O)CC2(C)OC(=O)C=C12` (stereo not given), the call was inactive.
Then `COC(=O)/C=C/C1(O)C=CC(=O)C=C1`, with “inactive”; and `CC(C)=CCCC1(C)C=Cc2c(c(C)cc3c2[nH]c2ccccc23)O1` (stereo not given), with “inactive”.
Then `C=C1C[C@H](O)C[C@]2(C)CC[C@@H](C(C)(C)O)CC12` (stereo not given in full), with “inactive”; and `O=C(O)COC(=O)CCCCCCCO`, with “inactive”.
Then `C=C1C(=O)OC2C1C(O)CC1(C)C(O)CCC(C=O)C21` (stereo not given), with “inactive”; and `O=c1ccc2nccc3c4ccccc4n1c23`, with “inactive”.
Turning to `CCC(O)/C=C1\OC(=O)C2=C1CCC=C2` (stereo not given), the outcome was inactive.
Then `COC(=O)/C=C(\C)CCC1(C)C(C)CCC2(C)C(C)=CC(=O)CC21` (stereo not given), with “inactive”; and `C=CCc1cc(OC)c(OC(C)C(O)c2ccc(O)c(OC)c2)c(OC)c1` (stereo not given), with “inactive”.
With `CCC(C)CC(=O)OC1C(=O)C(CO)C(OC)C(OC(C)=O)C1C(C)C` (stereo not given), the compound was classed as inactive.
Then `CO[C@@H]1C(=O)CC[C@]2(O)CO[C@H](CC=C(C)C)[C@](C)(O)[C@@]12O`, with “inactive”.
Consider `C=C(C)[C@H]1CC[C@]2(C(=O)O)CC[C@]3(C)C(CCC4[C@@]5(C)CCC(=O)C(C)(C)C5CC[C@]43C)C12` (stereo not given in full), for which the call was inactive.
For `COc1ccc(-c2coc3cc(O)ccc3c2=O)cc1O`, the compound was called inactive.
In the case of `COc1cc(O)c2c(=O)c(-c3ccc(O)cc3O[C@@H]3O[C@H](CO)[C@@H](O)[C@H](O)[C@H]3O)coc2c1` it was “inactive”.
